Data taken from PubChem BioAssay (EPA / NIEHS).
Inconclusive results are not listed. The source holds several records for some structures; these can differ, active in one and inactive in another. Activity calls are given as the source filed them. How the source made its calls, unless noted: active means hit-call score of the fitted dose curve at least 0.9, where 1 is the maximum; inconclusive means response in the unintended direction; inactive means score below 0.9.

Legend:
[1] = biological target: Estrogen-related receptor gamma (Homo sapiens) (UniProt P62508); test: ATG_ERRg_TRANS: Attagene TRANS-FACTORIAL HepG2 Assay for human Estrogen-Related Receptor gamma (ERRg) (AID 2282977); conditions: HepG2 Attagene TRANS reporter, ERRg transactivation;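 further: hits increase reporter signal over DMSO so potencies reflect activators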
Chain of Estrogen-related receptor gamma (Homo sapiens) (P62508 whole entry, looked up, the tested form may be a part): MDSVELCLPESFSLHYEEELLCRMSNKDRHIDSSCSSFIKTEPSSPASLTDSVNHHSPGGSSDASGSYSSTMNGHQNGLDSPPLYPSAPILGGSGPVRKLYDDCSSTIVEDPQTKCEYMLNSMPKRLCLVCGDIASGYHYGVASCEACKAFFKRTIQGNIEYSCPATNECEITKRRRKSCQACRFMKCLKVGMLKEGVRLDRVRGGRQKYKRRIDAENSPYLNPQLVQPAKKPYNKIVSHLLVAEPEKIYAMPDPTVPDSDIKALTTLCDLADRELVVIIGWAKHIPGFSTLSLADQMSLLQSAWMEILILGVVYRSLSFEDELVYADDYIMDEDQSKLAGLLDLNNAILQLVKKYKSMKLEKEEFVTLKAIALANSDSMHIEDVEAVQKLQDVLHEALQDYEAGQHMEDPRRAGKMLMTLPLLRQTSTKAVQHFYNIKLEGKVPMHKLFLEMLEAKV
Method in brief: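 Readout: fluorescent reporter-mRNA fragments resolved by capillary electrophoresis after RT-PCR and HpaI cut. Cells: transiently transfected HepG2 carrying GAL4-UAS reporters driven by exogenous NR-Gal4 chimeras, dosed 24 h. Activity fitted upward relative to DMSO baseline.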

[2] = biological target: Glucocorticoid receptor (Homo sapiens) (UniProt P04150); test: ATG_GR_TRANS: Attagene TRANS-FACTORIAL HepG2 Assay for human Glucocorticoid Receptor (GR) (AID 2282978); conditions: HepG2 Attagene TRANS GR reporter, mRNA transcription;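 further: activators score as hits since higher reporter transcript over DMSO is fitted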
Chain of Glucocorticoid receptor (Homo sapiens) (P04150 whole entry, looked up): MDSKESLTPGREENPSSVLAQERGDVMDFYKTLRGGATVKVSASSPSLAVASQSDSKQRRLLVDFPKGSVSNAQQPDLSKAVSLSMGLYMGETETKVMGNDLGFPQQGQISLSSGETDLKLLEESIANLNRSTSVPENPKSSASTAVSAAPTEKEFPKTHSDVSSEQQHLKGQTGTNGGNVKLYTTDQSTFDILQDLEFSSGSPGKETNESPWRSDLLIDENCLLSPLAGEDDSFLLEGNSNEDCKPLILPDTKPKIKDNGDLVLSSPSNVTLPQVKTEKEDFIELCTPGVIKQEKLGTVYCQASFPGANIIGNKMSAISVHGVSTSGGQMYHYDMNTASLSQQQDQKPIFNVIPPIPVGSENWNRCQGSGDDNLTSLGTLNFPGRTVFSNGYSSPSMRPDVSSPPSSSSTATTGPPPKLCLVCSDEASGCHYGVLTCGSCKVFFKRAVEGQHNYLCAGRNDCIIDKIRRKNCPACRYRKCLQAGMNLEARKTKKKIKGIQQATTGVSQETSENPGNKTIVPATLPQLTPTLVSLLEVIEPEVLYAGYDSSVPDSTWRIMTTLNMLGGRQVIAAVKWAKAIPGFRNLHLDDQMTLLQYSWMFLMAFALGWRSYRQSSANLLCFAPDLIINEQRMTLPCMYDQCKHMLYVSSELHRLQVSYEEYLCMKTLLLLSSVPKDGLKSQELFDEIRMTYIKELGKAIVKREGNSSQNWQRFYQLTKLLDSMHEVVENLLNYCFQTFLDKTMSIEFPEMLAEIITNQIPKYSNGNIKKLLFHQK
Method in brief: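 After 24 h incubation with test chemical, transfected HepG2 cells were lysed for RNA; reporter cDNA was amplified, FAM-labelled, HpaI-digested and sized on a capillary analyser. Signal gain relative to DMSO was scored.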

[3] = biological target: Bile acid receptor (Homo sapiens) (UniProt Q96RI1); test: ATG_FXR_TRANS: Attagene TRANS-FACTORIAL HepG2 Assay for Farnesoid X Receptor (FXR) (AID 2282979); conditions: HepG2 Attagene TRANS FXR-GAL4 reporter transcription;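 further: hits raise reporter mRNA above DMSO so AC50 marks FXR activation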
Chain of Bile acid receptor (Homo sapiens) (Q96RI1 whole entry, looked up, the tested form may be a part): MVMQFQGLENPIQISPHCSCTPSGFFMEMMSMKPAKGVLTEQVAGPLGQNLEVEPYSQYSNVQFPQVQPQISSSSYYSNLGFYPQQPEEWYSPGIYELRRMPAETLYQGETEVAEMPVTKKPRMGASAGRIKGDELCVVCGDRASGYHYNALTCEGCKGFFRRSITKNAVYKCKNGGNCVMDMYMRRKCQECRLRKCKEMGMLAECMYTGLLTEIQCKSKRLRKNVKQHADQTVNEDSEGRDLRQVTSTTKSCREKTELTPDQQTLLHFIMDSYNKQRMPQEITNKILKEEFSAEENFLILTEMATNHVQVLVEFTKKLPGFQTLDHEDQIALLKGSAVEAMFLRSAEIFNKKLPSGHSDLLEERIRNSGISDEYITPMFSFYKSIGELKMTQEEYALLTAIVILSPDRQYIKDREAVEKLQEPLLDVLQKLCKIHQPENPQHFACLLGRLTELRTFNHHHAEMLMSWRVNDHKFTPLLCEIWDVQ
Method in brief: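 HepG2 cells were transiently transfected with GAL4-UAS reporters driven by chimeric NR-Gal4 proteins and dosed for 24 h. Reporter mRNA was quantified by RT-PCR, fluorescent labelling, HpaI digestion and capillary electrophoresis, with gain of signal scored versus DMSO.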

[4] = biological target: Oxysterols receptor LXR-alpha (Homo sapiens) (UniProt Q13133); test: ATG_LXRa_TRANS: Attagene TRANS-FACTORIAL HepG2 Assay for human Liver X Receptor alpha (LXRa) (AID 2282980); conditions: HepG2 Attagene TRANS reporter, LXRa transactivation
Chain of Oxysterols receptor LXR-alpha (Homo sapiens) (Q13133 whole entry, looked up, the tested form may be a part): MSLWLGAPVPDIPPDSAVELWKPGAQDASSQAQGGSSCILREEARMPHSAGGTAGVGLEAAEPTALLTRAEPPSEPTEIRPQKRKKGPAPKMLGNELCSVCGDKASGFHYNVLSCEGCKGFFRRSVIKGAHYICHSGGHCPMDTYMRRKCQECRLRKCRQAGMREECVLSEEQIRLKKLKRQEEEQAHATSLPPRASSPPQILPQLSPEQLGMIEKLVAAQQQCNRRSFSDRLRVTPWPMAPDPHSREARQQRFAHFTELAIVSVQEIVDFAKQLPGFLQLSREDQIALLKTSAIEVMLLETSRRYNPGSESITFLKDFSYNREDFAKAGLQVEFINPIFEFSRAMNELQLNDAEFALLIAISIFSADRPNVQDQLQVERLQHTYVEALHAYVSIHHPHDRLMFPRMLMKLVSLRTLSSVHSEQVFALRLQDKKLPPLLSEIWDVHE
Method in brief: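 HepG2 cells transiently transfected with GAL4-UAS reporter units for chimeric NR-Gal4 proteins, exposed to chemicals for 24 h. Reporter mRNA quantified by RT-PCR and capillary electrophoresis; gain of signal fitted relative to DMSO.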

[5] = biological target: Oxysterols receptor LXR-beta (Homo sapiens) (UniProt P55055); test: ATG_LXRb_TRANS: Attagene TRANS-FACTORIAL HepG2 Assay for human Liver X Receptor beta (LXRb) (AID 2282981); conditions: HepG2 Attagene TRANS GAL4-LXRb reporter, mRNA
Chain of Oxysterols receptor LXR-beta (Homo sapiens) (P55055 whole entry, looked up, the tested form may be a part): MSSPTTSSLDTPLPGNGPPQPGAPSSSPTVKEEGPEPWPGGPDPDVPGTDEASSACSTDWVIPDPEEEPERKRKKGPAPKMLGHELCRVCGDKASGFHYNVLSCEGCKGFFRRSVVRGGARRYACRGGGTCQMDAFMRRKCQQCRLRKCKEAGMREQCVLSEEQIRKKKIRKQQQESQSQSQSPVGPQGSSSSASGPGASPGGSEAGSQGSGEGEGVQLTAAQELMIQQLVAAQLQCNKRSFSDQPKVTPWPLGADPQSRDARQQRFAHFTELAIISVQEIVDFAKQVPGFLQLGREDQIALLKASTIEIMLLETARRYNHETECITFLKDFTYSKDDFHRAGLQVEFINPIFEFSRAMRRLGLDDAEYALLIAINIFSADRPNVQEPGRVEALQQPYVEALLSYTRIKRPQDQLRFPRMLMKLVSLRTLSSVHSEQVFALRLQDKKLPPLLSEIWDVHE
Method in brief: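 Readout: fluorescent reporter mRNA fragments resolved by capillary electrophoresis after RT-PCR. System: transiently transfected human HepG2, exogenous LXRb-Gal4 chimera driving GAL4-UAS reporter, 24 h dosing. Activity fitted upward against DMSO baseline.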

[6] = biological target: Hepatocyte nuclear factor 4-alpha (Homo sapiens) (UniProt P41235); test: ATG_HNF4a_TRANS: Attagene TRANS-FACTORIAL HepG2 Assay for human Hepatocyte Nuclear Factor 4 alpha (HNF4a) (AID 2282982); conditions: HepG2 HNF4a transactivation reporter, mRNA readout
Chain of Hepatocyte nuclear factor 4-alpha (Homo sapiens) (P41235 whole entry, looked up): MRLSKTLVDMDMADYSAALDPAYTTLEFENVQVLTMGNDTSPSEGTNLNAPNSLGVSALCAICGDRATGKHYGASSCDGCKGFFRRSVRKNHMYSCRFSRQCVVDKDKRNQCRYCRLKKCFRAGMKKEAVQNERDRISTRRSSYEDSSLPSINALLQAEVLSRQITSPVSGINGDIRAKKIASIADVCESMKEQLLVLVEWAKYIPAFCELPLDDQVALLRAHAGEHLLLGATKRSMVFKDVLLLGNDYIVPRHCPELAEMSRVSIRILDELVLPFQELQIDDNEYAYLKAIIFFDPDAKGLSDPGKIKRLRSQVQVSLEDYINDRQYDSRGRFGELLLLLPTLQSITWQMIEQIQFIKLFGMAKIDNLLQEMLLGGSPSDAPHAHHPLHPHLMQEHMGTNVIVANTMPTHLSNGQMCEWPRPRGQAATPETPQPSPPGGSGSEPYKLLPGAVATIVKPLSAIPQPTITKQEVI
Method in brief: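 Transient MRTU transfection of HepG2, 24 h dosing. Readout: reporter mRNA via RT-PCR + capillary electrophoresis, fluorescence; activity fit upward relative to DMSO control.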

[7] = ATG_M_06_TRANS: Attagene TRANS-FACTORIAL HepG2 Assay for M06 Transcription Factor (Internal Marker) (AID 2282983); conditions: HepG2 Attagene TRANS M06 internal marker reporter;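 on AC50: potency for rise in reporter mRNA above DMSO baseline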
Method in brief: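 mRNA levels of a reporter transcript, quantified as FAM fluorescence on capillary electrophoresis, served as readout. HepG2 cells expressing exogenous GAL4-chimera reporter constructs were exposed for 24 h. Gain of signal over DMSO was evaluated.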

[8] = ATG_M_32_TRANS: Attagene TRANS-FACTORIAL HepG2 Assay for M32 Transcription Factor (Internal Marker) (AID 2282984); conditions: HepG2 Attagene TRANS M32 internal marker reporter;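 further: transcript level of a background control reporter unit measured by RT-PCR and capillary electrophoresis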
Method in brief: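 Read-out: fluorescent reporter cDNA fragments resolved by capillary electrophoresis after RT-PCR of total RNA. Transfected HepG2 cells were exposed to chemical for 24 h. Activity scored in the positive direction relative to DMSO.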

[9] = biological target: Nuclear receptor subfamily 4 group A member 2 (Homo sapiens) (UniProt P43354); test: ATG_NURR1_TRANS: Attagene TRANS-FACTORIAL HepG2 Assay for human Nuclear Receptor Related Protein 1 (NURR1) (AID 2282985); conditions: HepG2 Attagene TRANS reporter, mRNA readout
Chain of Nuclear receptor subfamily 4 group A member 2 (Homo sapiens) (P43354 whole entry, looked up, the tested form may be a part): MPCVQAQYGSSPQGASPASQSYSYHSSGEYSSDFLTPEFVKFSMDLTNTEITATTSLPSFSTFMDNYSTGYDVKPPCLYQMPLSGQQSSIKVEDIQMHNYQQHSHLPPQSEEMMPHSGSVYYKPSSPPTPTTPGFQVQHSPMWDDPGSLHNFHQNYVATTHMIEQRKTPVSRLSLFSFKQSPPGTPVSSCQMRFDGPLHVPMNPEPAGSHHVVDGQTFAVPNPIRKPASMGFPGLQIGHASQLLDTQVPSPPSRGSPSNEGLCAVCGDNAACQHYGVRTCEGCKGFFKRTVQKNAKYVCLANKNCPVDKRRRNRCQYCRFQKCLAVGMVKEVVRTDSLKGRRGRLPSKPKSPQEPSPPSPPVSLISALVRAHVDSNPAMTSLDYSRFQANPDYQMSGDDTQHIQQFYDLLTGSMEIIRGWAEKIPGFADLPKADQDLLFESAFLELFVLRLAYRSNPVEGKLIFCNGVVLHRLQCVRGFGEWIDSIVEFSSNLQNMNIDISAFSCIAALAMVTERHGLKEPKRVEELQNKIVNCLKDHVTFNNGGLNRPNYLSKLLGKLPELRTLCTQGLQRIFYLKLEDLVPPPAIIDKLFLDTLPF
Method in brief: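 Read-out: reporter mRNA induction by RT-PCR plus capillary electrophoresis with fluorescence detection, after 24 h dosing of transfected HepG2 cells. Exogenous NR-Gal4 chimera activity drives GAL4-UAS reporter; activity fitted upward versus DMSO.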

[10] = biological target: Transcriptional activator Myb (Homo sapiens) (UniProt P10242); test: ATG_Myb_CIS: Attagene CIS-FACTORIAL HepG2 Assay for human Myeloblastosis (Myb) Proto-Oncogene Transcription Factor (AID 2282986; active means hit-call score of the fitted dose curve at least 0.9, where 1 is the maximum; inactive means score below 0.9); conditions: HepG2 Attagene CIS-FACTORIAL Myb reporter transcription; actives raise or lower the signal
Chain of Transcriptional activator Myb (Homo sapiens) (P10242 whole entry, looked up): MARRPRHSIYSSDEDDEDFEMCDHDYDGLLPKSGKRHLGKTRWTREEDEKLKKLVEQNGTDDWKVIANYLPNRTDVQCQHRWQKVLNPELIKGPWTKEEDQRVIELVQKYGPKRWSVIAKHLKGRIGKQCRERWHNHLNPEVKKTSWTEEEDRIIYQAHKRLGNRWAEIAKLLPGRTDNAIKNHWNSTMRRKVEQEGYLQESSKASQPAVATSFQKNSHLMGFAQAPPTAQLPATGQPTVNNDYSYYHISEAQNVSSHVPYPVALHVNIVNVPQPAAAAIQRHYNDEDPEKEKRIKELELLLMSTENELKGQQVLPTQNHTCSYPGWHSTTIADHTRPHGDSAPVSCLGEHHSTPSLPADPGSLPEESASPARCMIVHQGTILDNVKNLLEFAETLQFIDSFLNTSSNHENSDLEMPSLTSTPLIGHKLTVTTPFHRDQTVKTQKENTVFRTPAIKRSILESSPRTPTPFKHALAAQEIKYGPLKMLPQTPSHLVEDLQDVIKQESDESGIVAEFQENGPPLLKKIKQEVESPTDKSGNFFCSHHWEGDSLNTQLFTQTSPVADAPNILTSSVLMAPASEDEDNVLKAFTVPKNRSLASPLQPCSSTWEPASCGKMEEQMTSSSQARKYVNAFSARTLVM
Method in brief: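 After 24 h of compound dosing, total RNA from transfected HepG2 cells is reverse-transcribed and the reporter sequences amplified, labeled and separated by capillary electrophoresis. Values come from bidirectional fitting against DMSO.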

Measured: AC50

CCO[Si](CCC(F)(F)C(F)(F)C(F)(F)C(F)(F)C(F)(F)C(F)(F)F)(OCC)OCC
inactive: all assays above

FC1CC(F)(F)C(F)(F)C1(F)F (configuration not stated)
inactive: [1] | [2] | [4] | [5] | [8] | [10]

CC(Cc1ccc(O)c(O)c1)C(C)Cc1ccc(O)c(O)c1 (configuration not stated)
not listed: [3] | [5] | [9]
inactive: all other assays above

CC/C=C\CCOC(C)=O
not listed: [3] | [6] | [9]
inactive: all other assays above

O=C(O)C(F)(F)C(F)(F)C(F)(F)C(F)(F)C(F)(F)C(F)(F)C(F)(F)C(F)(F)C(F)(F)C(F)F
active: [4] 50 µM | [5] 78 µM | [9] 28.2 µM
not listed: [2]
inactive: all other assays above

C=C(C)C(=O)OCC(F)(F)C(F)(F)C(F)(F)F
not listed: [3] | [6] | [9]
inactive: all other assays above

CCCCCCOC(=O)c1ccccc1O
inactive: [1] | [2] | [4] | [6] | [7] | [10]

OCCCC(F)(F)C(F)(F)C(F)(F)C(F)(F)C(F)(F)C(F)(F)C(F)(F)F
inactive: [1] | [2] | [4] | [5] | [8] | [10]
active: [7] 79.1 µM | [10] 81.7 µM

CCN(Cc1cccc(S(=O)(=O)O)c1)c1ccc(C(=C2C=CC(=[N+](CC)Cc3cccc(S(=O)(=O)O)c3)C=C2)c2ccc(O)cc2S(=O)(=O)[O-])cc1
not listed: [2] | [6] | [7]
inactive: all other assays above

CCc1c(Br)c(Br)c(Br)c(Br)c1Br
inactive: [1] | [3] | [4] | [7] | [8] | [10]

FC(F)(F)C(F)(F)C(F)(F)C(F)(F)C(F)(F)C(F)(F)C(F)(F)Br
not listed: [3] | [9]
inactive: all other assays above

CC(=O)Nc1ccc(N=Nc2cc(C)ccc2O)cc1
not listed: [2] | [4]
inactive: all other assays above

Cc1cc(C)cc(O)c1
inactive: [1] | [2] | [4] | [5] | [6] | [10]

O=C(O)C(F)(OC(F)(F)C(F)(OC(F)(F)C(F)(OC(F)(F)C(F)(F)C(F)(F)F)C(F)(F)F)C(F)(F)F)C(F)(F)F (configuration not stated)
inactive: [1] | [2] | [4] | [5] | [7] | [10]

O=C(O)C(F)(F)C(F)(F)C(F)F
not listed: [3]
inactive: all other assays above

CCCCCCCCCCCCCCCC[N+](C)(C)Cc1ccccc1
inactive: [2] | [3] | [4] | [5] | [10]
active: [1] 45.2 µM | [6] 24.8 µM

FC(F)(F)C(F)(F)CNCC(F)(F)C(F)(F)F
not listed: [2] | [3]
inactive: all other assays above

C#C[C@]1(O)CC[C@H]2[C@@H]3CCc4cc(OC)ccc4[C@H]3CC[C@@]21C
not listed: [9]
inactive: all other assays above

Nc1ccc(S(=O)(=O)Nc2nccs2)cc1
not listed: [3] | [9]
inactive: all other assays above

CCCCC(CC)COP(=O)(O)OCC(CC)CCCC (configuration not stated)
inactive: [1] | [2] | [8] | [10]

O=C(O)C(F)(F)C(F)(F)C(F)(F)C(F)(F)F
not listed: [3] | [6] | [9]
inactive: all other assays above

C=CC(F)(F)C(F)(F)C(F)(F)C(F)(F)C(F)(F)C(F)(F)C(F)(F)C(F)(F)F
not listed: [3]
inactive: all other assays above
